The source of these data is PubChem BioAssay.

Structures are written as SMILES. Activity calls are given as the source filed them.

The nature of assay [1]: small molecules captured by biotinylated probe aFSTL3 – biochemical, small-molecule microarray, fluorescence 635/667, stem cell growth factor project, primary screen (AID 1064).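 Also: measures binding of the biotinylated anti-FSTL3 antibody to printed compounds.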 The settings on record: higher = more signal.
Assay [2] can be described thus: binders from COS7 lysate, DM2A8 probe, primary screen, torsin A project, cell lysate, small-molecule microarray, fluorescence 635/667 (AID 1065). The following applies: higher = more signal, COS7 lysate expressing mutant human TOR1A.
Assay [3] can be described thus: small molecules captured by biotinylated probe aFGF2 – biochemical, small-molecule microarray, fluorescence 635/667, stem cell growth factor project, primary screen (AID 1067).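 Also: measures binding of biotinylated aFGF2 protein to printed compounds on slides; z-score merges feature fluorescence and signal-to-noise across triplicate slides.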 The settings on record: higher = more signal.
Assay [4] is described as follows: small molecules captured by biotinylated probe aFGF10 – biochemical, small-molecule microarray, fluorescence 635/667, stem cell growth factor project, primary screen (AID 1071).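 Also: score merges 667 nm spot intensity and signal to noise from triplicate slides.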 The settings on record: higher = more signal.
Assay [5] deals with Neurogenic locus notch homolog protein 2 (Homo sapiens) (UniProt Q04721). As to the kind of experiment: small molecules binding Notch2 protein – biochemical, small-molecule microarray, 635 nm fluorescence, stem cell growth factors, primary screen (AID 1073). The settings on record: higher = more signal.
Chain of Neurogenic locus notch homolog protein 2 (Homo sapiens) (Q04721 whole entry, looked up, canonical isoform): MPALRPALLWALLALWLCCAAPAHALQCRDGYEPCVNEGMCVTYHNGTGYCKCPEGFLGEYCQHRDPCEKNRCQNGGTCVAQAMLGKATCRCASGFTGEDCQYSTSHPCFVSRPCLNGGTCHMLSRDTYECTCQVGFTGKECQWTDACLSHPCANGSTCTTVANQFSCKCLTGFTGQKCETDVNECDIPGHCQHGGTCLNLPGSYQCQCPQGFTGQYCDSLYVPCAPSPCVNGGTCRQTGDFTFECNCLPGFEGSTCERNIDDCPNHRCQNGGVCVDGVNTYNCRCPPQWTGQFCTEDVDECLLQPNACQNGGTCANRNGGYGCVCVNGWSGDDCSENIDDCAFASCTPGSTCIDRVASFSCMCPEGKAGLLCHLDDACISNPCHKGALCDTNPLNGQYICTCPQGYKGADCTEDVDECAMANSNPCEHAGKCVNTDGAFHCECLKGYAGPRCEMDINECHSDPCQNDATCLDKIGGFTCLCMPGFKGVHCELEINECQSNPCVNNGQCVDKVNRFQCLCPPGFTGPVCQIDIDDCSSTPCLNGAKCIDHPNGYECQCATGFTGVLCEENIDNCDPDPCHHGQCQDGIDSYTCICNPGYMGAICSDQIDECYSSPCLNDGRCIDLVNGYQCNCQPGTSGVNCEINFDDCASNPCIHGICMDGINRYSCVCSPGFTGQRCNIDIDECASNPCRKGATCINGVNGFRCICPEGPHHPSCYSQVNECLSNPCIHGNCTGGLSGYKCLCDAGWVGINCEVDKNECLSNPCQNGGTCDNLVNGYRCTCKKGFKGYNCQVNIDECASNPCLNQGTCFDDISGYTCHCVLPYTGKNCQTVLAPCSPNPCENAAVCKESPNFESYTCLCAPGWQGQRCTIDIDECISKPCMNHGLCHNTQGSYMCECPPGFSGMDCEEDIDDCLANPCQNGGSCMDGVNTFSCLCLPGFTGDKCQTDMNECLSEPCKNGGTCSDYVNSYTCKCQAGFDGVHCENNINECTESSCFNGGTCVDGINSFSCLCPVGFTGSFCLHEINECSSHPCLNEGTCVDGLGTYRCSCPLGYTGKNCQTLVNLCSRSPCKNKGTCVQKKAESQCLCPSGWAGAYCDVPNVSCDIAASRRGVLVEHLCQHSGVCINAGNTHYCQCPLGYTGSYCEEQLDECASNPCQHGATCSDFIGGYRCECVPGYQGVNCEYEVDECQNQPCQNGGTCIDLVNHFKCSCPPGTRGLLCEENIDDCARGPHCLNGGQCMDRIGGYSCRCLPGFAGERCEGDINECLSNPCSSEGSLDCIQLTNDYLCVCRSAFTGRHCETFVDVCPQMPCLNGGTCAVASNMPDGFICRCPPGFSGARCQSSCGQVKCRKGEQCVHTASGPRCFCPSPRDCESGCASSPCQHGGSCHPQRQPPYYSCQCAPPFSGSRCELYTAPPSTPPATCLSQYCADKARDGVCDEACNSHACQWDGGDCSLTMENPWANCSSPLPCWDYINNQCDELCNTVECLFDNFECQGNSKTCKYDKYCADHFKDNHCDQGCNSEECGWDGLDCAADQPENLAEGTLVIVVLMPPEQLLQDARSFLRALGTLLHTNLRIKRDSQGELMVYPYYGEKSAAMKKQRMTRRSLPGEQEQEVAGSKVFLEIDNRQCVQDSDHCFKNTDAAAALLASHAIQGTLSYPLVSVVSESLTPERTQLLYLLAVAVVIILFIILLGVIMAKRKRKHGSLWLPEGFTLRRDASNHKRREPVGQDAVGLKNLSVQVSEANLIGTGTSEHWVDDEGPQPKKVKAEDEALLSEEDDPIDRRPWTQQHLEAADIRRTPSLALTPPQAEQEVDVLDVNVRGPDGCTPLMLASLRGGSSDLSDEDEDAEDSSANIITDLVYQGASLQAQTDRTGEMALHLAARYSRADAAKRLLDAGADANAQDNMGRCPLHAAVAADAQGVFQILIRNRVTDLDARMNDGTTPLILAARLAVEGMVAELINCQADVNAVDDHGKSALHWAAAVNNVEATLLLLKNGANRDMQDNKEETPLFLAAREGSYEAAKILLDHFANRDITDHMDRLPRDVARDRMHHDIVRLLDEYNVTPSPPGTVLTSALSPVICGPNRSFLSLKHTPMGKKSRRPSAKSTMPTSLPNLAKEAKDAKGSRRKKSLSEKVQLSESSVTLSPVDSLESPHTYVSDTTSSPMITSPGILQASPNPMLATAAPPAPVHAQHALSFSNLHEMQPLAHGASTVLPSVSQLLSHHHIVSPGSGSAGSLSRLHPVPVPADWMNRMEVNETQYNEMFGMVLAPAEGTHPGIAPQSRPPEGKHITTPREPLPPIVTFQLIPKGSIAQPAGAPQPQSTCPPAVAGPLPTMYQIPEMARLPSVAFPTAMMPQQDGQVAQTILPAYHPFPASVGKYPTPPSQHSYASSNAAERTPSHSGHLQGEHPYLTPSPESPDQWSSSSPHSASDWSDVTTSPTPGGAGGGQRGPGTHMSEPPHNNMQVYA
Assay [6] has as its target Pro-neuregulin-1, membrane-bound isoform (Homo sapiens) (UniProt Q02297). As to the kind of experiment: small molecules binding neuregulin-1 protein – biochemical, small-molecule microarray, fluorescence 635/667, psychiatric disease protein project, primary screen (AID 1075).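 Also: score combines 667 nm spot fluorescence with signal to noise.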 The settings on record: NRG1 binding, 635 nm fluorescence, higher = more signal.
Assay [7] concerns Neuregulin-1 EGF-like domain. As to the kind of experiment: small molecules binding NRG1 EGF domain – biochemical, small-molecule microarray, 635 nm fluorescence, primary screen (AID 1081).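 Also: binding of the protein to compounds printed on small-molecule microarray slides.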 The following applies: higher = more signal.
The nature of assay [8]: FRG1 expression reporter modulators in myotubes – cell-based, C2C12 myotubes, firefly/Renilla luciferase, luminescence, FRG1 inhibition for FSHD, primary screen (AID 1084). The following applies: FRG1 promoter luciferase, higher = more signal, called active from +8 up or from −8 down.
Assay [9] can be described thus: small molecules captured by biotinylated probe aFST – biochemical, small-molecule microarray, fluorescence 635/667, stem cell growth factor project, primary screen (AID 1086).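 Also: score merges 667 nm fluorescence with signal-to-noise of each printed compound spot.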 The settings on record: higher = more signal.
The nature of assay [10]: binders of probe aHhip on microarray, primary screen, stem cell growth factor project, biochemical, small-molecule microarray, fluorescence 635/667 (AID 1087).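 Also: score merges spot fluorescence at 667nm with spot signal to noise ratio.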 The settings on record: higher = more signal.
The subject of assay [11] is PRMT1 (protein arginine N-methyltransferase 1). The assay can be described thus: small molecules binding arginine methyltransferase PRMT1 – biochemical, small-molecule microarray, 635 nm fluorescence, primary screen (AID 1088).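 Also: binding of Prmt1 protein to compounds spotted on small-molecule microarray slides.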 The settings on record: higher = more signal.
Assay [12] in a line: growth effects on S. cerevisiae YJM789 – YJM789 clinical isolate, OD600, 24 h, basal, primary screen (AID 1089).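 Also: growth of clinical yeast isolate S. cerevisiae YJM 789 seeded 1000 cells per well; test concentration not given here.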 The following applies: higher = more signal, called active from +8 up or from −8 down.
A short description of assay [13]: S. pombe growth modifiers, basal conditions – strain 972, OD600, 24 h, no modulator, primary screen (AID 1090).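 Also: basal condition with compound alone and no growth modifier present; test concentration not given here.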 The settings on record: S. pombe 972 growth, higher = more signal, called active from +8 up or from −8 down.
Assay [14] is described as follows: budding yeast growth modifiers under rapamycin – strain BY4716, OD600, 96 h, primary screen (AID 1091). Also: test concentration not given here. The following applies: S. cerevisiae BY4716 + rapamycin, higher = more signal, called active from +8 up or from −8 down.
The target of assay [15] is Torsin-1A-interacting protein 2 (Homo sapiens) (UniProt Q8NFQ8). The assay can be described thus: small molecules binding lysate-expressed LULL1 – cell lysate, human LULL1 lysate, 635/667 nm fluorescence, primary screen (AID 1092).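 Also: probe is lysate of COS7 cells overexpressing human LULL1; score merges per-feature 667 nm fluorescence with signal-to-noise.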 The settings on record: small-molecule microarray, hLULL1 lysate binding, 635 nm fluorescence; higher = more signal.
Chain of Torsin-1A-interacting protein 2 (Homo sapiens) (Q8NFQ8 whole entry, looked up): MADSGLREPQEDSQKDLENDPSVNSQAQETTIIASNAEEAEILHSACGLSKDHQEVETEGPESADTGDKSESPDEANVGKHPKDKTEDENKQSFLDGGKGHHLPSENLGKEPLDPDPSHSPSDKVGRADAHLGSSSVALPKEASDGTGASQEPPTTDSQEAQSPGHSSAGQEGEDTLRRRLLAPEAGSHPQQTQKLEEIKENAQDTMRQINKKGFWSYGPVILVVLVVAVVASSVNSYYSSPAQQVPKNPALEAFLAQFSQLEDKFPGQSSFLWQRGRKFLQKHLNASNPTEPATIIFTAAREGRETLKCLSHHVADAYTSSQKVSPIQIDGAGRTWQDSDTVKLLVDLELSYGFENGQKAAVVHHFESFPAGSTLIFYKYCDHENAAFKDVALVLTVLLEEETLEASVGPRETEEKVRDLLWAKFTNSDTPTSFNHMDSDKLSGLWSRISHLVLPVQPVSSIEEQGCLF
Assay [16] can be described thus: optical density change of DRC41 E. coli – strain DRC41, OD650, 24 h, E. coli filamentation project, primary screen (AID 1093).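 Also: MC1000 strain lacking acrAB efflux and sulA so SOS filamentation is blocked; test concentration not given here.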 The following applies: E. coli DRC41 growth, higher = more signal, called active from +8 up or from −8 down.
Assay [17] is described as follows: probe aLefty2 binding to arrayed compounds – biochemical, biotinylated probe, 635/667 nm fluorescence, primary screen (AID 1094).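 Also: score merges spot fluorescence near 667 nm with spot signal-to-noise ratio.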 The following applies: small-molecule microarray, higher = more signal.
Assay [18] concerns Noggin (protein binding on small-molecule microarray). As to the kind of experiment: small molecules binding Noggin protein – biochemical, 635/667 nm fluorescence, primary screen (AID 1095).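 Also: score merges 667 nm feature fluorescence with signal to noise over triplicate slides.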 The settings on record: 635 nm fluorescence, higher = more signal.
Assay [19] deals with Neurogenic locus notch homolog protein 3 (Homo sapiens) (UniProt Q9UM47). The assay can be described thus: small molecules binding NOTCH3 protein – biochemical, 635/667 nm fluorescence, primary screen (AID 1096). The following applies: small-molecule microarray, 635 nm fluorescence, higher = more signal.
Assay [20] is described as follows: probe aEGFR binding to arrayed compounds – biochemical, biotinylated probe, 635/667 nm fluorescence, primary screen (AID 1097).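 Also: probe is a biotinylated anti-EGFR antibody binding compounds printed on slides; score combines fluorescence near 667 nm and signal to noise of each spot.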 The following applies: small-molecule microarray, higher = more signal.

Chain of Pro-neuregulin-1, membrane-bound isoform (Homo sapiens) (Q02297 whole entry, looked up, the tested form may be a part, canonical isoform): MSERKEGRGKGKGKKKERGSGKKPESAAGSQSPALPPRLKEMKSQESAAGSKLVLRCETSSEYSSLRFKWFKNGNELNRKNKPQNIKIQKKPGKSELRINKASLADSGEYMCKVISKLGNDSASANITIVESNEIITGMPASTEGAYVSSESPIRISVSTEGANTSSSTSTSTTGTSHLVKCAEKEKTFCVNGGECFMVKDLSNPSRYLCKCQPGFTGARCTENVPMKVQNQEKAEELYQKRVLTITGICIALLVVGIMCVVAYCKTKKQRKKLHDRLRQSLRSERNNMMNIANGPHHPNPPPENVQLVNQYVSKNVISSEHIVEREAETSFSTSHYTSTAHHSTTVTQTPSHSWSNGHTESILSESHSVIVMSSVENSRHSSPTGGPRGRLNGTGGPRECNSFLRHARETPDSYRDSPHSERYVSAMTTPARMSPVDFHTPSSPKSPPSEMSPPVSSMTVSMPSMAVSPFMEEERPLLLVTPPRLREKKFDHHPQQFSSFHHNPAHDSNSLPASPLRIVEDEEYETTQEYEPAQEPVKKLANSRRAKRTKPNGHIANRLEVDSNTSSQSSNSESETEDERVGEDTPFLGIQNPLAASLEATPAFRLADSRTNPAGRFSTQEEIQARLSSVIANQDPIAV

Regarding `CCN1C(=O)[C@H]2[C@H]3[C@H](O)[C@H](O)CC(=NOCc4ccccc4)[C@@H]3CC[C@H]2C1=O`, the composite z-score in [1] was -0.239; in assay [2], 0.441; in assay [3], -0.197; in [4], 0.31; in assay [5], 0.931; in assay [6], -0.195. In addition, the composite z-score in assay [7] is 0.567; in [9] it was 0.0882; in [10], -0.3; in [11] it was 0.54; in assay [15], 0.558; in assay [17], -0.0917. The composite z-score is 0.339 in assay [18], 0.761 in assay [19] and -0.0568 in [20]. Moreover, the z-score is -0.641 (inactive) in [8]; -2.27 (inactive) in [12]; -0.784 (inactive) in [13]; -0.433 (inactive) in assay [14]; -0.558 (inactive) in [16].

For `O=C1C[C@@H](O)[C@@H](O)[C@@H]2[C@@H]3C(=O)N(C4CCCCC4)C(=O)[C@@H]3CC[C@H]12`, the composite z-score in assay [1] is -0.472; in [2], 0.176; in assay [3], -0.0638; in assay [4], 0.593; in assay [5], 0.698; in assay [6] it was 0.0523. Further, the composite z-score in assay [7] is 0.797; in assay [9], -0.22; in assay [10], -0.511; in [11], 0.387; in assay [15] it was 0.294; in [17], -0.185. In addition, the composite z-score in [18] was 0.467; in assay [19] it was 0.786; in assay [20], -0.127. Besides, the z-score in [8] is 0.65 (inactive); in assay [12], -0.16 (inactive); in assay [13], -0.268 (inactive); in [14], 0.0415 (inactive); in [16], 0.666 (inactive).

In the case of `CCc1cccc(NC(=O)O[C@H]2[C@H](OC(=O)Nc3ccc4c(c3)OCO4)[C@@H](OC(=O)Nc3ccc4c(c3)OCO4)[C@@H](OC)O[C@@H]2CO)c1`, the composite z-score was -0.263 in assay [1]; 1.45 in assay [2]; 0.225 in assay [3]; 1 in assay [4]; 1.49 in assay [5]; -0.396 in [6]. The composite z-score in [7] was 1.25; in [9] it was 0.507; in [10], -0.15; in [11] it was 1.54; in assay [15], 3.59; in [17], 0.166. The results for the composite z-score in assay [18], in [19] and in assay [20] were 1.22, 1.08 and -0.0488, respectively. The z-score was 8.02 (active) in assay [8]; 1.41 (inactive) in assay [12]; 1.5 (inactive) in assay [13]; -2.13 (inactive) in assay [14]; 1.47 (inactive) in assay [16].

As for `CC(C)=CCCC(C)=CCON=C1[C@H]2CCn3c(=O)n(Cc4cc5c(cc4Cl)OCO5)c(=O)n3[C@H]2[C@H](O)[C@@H]2O[C@H]12`, the composite z-score in assay [1] is -0.405; in assay [2] it was 1.2; in [3], -0.0481; in assay [4], 0.262; in assay [5], 0.405; in assay [6], 0.0535. Also, the composite z-score in assay [7] is 0.177; in assay [9], 0.661; in assay [10], -0.328; in assay [11], -0.477; in [15] it was -0.658; in assay [17], 0.0392. In addition, the composite z-score came out at 0.482 in assay [18], 0.554 in assay [19] and 0.112 in [20]. The z-score is 0.752 (inactive) in [8]; 0.175 (inactive) in assay [12]; -0.105 (inactive) in assay [13]; 0.545 (inactive) in assay [14]; -0.996 (inactive) in assay [16].

On to `COC(=O)CC=C[C@@H](C)[C@@H](C=NO[C@H](C)c1cn([C@@H]2COC[C@H]2O)nn1)OC`, for which the composite z-score in assay [1] was -0.276; in assay [2], 0.563; in assay [3], -0.0914; in [4] it was 0.37; in assay [5] it was 0.268; in [6], -0.482. The composite z-score in assay [7] is 0.951; in assay [9], 0.0889; in [10], 0.0024; in assay [11], 1.35; in assay [15], 0.965; in assay [17], -0.156. For the same molecule, the composite z-score came out at 0.359 in assay [18], 0.484 in [19] and 0.0009 in assay [20]. Moreover, the z-score in [8] is -0.954 (inactive); in assay [12], 0.212 (inactive); in [13] it was 0.189 (inactive); in assay [14], -0.266 (inactive); in [16] it was 0.135 (inactive).
